Data published in ChEMBL document CHEMBL3988442, “University of Dundee, Small-Polar-MMV Screening Library” (2021).
The campaign covered roughly 48,000 compounds. About 13,000 (27%) showed an effect of 50% or more. This is one part of the list.

Test system: Wolbachia pipientis
Assay: Anti-Wolbachia Cell-Based Screen
Format: functional
Set-up: scale not given: in the data most compounds retested in dose-response had high values
Conditions: 5 µM

Structure (SMILES)	Percent Effect [%]
Cc1ccc(CNC(=O)c2c[nH]nc2NC(=O)C2COCCO2)cc1 (stereo not drawn)	-26.91
COc1cccc(CNC(=O)N2CCCC(Cn3cc(CN)nn3)C2)c1 (stereo not drawn)	-31.64
CCC(=O)N1CCN(C(=O)CCn2cccn2)CC1	5.19
O=C(c1coc(COc2cccc3cnccc23)n1)N1CCSCC1	-33.47
CCCn1cc(C(=O)NCCC(=O)NC2CCCCC2)c(C)n1	-18.08
Cc1cnc(N2CCOC(C(=O)NCc3ccccc3)C2)s1 (stereo not drawn)	138.3
C[C@@H]1CN(c2ccc(C#N)cn2)CC[C@@]1(O)C1CCOCC1	124
Cc1cc(C)cc(-c2ccc(CC3(C(=O)O)CCOCC3)cc2)c1	0.9737
O=C(CCc1ccc2c(c1)OCO2)N1CCCCC1Cn1cccn1 (stereo not drawn)	137.4
Cc1noc([C@@H]2C[C@H]3OCC[C@H]3N(Cc3ccoc3)C2)n1	14.51
CCc1noc(C)c1C(=O)N1C[C@H](NS(C)(=O)=O)[C@@H](C2CC2)C1	7.684
CCc1nc2c(N3CCC4(CC3)CC(=O)N(CC(C)C)C4)ncnc2o1	-4.027
O=C(c1cscn1)N1CC[C@H]2C[C@H](c3nnc(C4CC4)o3)O[C@@H]2C1	101.5
Cn1cc(N2C[C@@H]3CN(CC4CCOCC4)C[C@@H]3C2=O)cn1.O=C(O)C(F)(F)F	-5.316
Nc1nc(N)c2c(n1)OC1(CCN(C(=O)CC3CCCNC3)CC1)C2 (stereo not drawn)	130
O=C(NC1CCC(C(=O)N2CCSCC2)CC1)N1CCOCC1 (stereo not drawn)	-2.912
CCc1nc(CCNC(=O)NC2CC2)sc1C	2.732
COC(=O)CCCN(C)C(=O)c1cc(F)cc2[nH]cnc12	-15.15
CN1CCn2c(-c3cnn(C)c3)cnc2C12CCN(CC1CC1)CC2.O=C(O)C(F)(F)F.O=C(O)C(F)(F)F.O=C(O)C(F)(F)F	-10.48
O=C(NCc1cscn1)NC1CCN(c2ncccc2Cl)C1 (stereo not drawn)	-8.414
Cc1n[nH]c(C)c1C1COCCN1C(=O)c1cc(Cl)c[nH]1 (stereo not drawn)	-20.41
O=C(c1cccnc1)N1CCCC1C1CCN(Cc2ccccc2)CC1 (stereo not drawn)	-39.09
CNC(=O)Cc1ccccc1NC(=O)NCc1ccc(SC)cc1	-2.376
Cc1nnc(CN(C)CC(=O)N2CCCC(C)CC2)n1C (stereo not drawn)	-6.061
O=C1CC2(CCN(Cc3ncc[nH]3)CC2)CN1Cc1cc(F)cc(F)c1	5.031
CCO[C@H]1CN(C(=O)c2ccc3c(c2)OCO3)[C@@H]2COC[C@H]12	0.5362

Structure (SMILES)	Percent Effect [%]
CN(C)Cc1cc(-c2nccn2CCn2cccn2)ccc1O	-0.09991
O=C(CCc1ccccc1)N1CCCCC1Cn1cccn1 (stereo not drawn)	99.73
O=C(C1CCCO1)N1CCCC2(CCN(c3cccnc3)CC2)C1.O=C(O)C(F)(F)F (stereo not drawn)	111.1
Cc1ccc(C(=O)N2CCOc3nc(C)ccc32)c(F)c1	-2.508
CN1CCCCC[C@@H]2[C@@H]1[C@H](c1ccccc1)CN2C(=O)c1cccnc1	98.96
CCc1cc(O)n2nc(C3CCN(C(=O)c4ccccn4)CC3)cc2n1	117.9
O=S(=O)(c1ccc(F)cc1)N1CCOC[C@H](Oc2cnccn2)C1	-9.472
CNC(=O)C(C)(C)N1CCC[C@H]1C(=O)NCC(C)C.Cl	3.09
CC(C)(C)n1ncc2c(=O)n(CC(=O)NCCc3ccccc3)cnc21	21.71
Cc1ccccc1S(=O)(=O)NC(=O)C1(c2ccccc2)CCC1	93.86
CC(C)c1nccn1-c1cccc(C2CCCN(C3CCCC3)C2)n1 (stereo not drawn)	0.08562
Cc1cc(F)ccc1N1CCCC(NC(=O)CCc2ccncc2)C1 (stereo not drawn)	111.2
O=C(C1CCC1)N1CCCC(c2ccnc(Nc3cnccn3)n2)C1 (stereo not drawn)	48.97
Cc1cc(C)n(C2CCCN(C(=O)CCNS(C)(=O)=O)C2)n1 (stereo not drawn)	0.7954
CCc1nccn1CCCNc1nccc(-c2c(C)nn(C)c2C)n1	0.4363
CCC1=N[C@@]2(CC[C@@H]3CN(S(C)(=O)=O)C[C@@H]32)C(=O)N1CC(C)C	-16.48
Cc1cc2cc(C(=O)N3CC[C@H](O)[C@]4(CCCO4)C3)ccc2o1	1.113
O=C(NCCn1nc2ccccn2c1=O)c1cc(-c2ccccc2)[nH]n1	1.619
CC1CCN(CC(O)Cn2cnc3ccc(Cl)cc3c2=O)CC1 (stereo not drawn)	-0.72
COCC(O)CN1CCC(NC(=O)c2cccc(C)c2)CC1 (stereo not drawn)	-8.408
COCCN1C[C@@H](C)[C@@]2(COCCN(C(=O)c3ccoc3)C2)C1	1.711
CN(C)c1ccc(-c2ccnc3c2ccn3C)nn1	-43.13
CC(C)COCC(NC(=O)Cc1ccn[nH]1)c1ccco1 (stereo not drawn)	-5.318
NC(=O)C1CCN(C(=O)c2cc(S(=O)(=O)N3CCCC3)cs2)CC1	4.91
CCn1ncc2c1C(COC)N(C(=O)c1cscn1)CC2.O=C(O)C(F)(F)F (stereo not drawn)	99.84
Cc1ccc(CN2CC[C@H]3O[C@@H](C(=O)N4CCCO4)CC[C@H]32)s1.O=C(O)C(F)(F)F	-7.276

Structure (SMILES)	Percent Effect [%]
CN(C)c1nccc(CNS(=O)(=O)c2cc(Cl)cc(Cl)c2)n1	-1.753
Cc1cncc(C2CCCN(CC3CCC3)C2)n1 (stereo not drawn)	105.7
COc1ccc(C)cc1CN1CCCC1Cn1nc(C)nc1C (stereo not drawn)	2.525
CC(=O)N1CCCc2ccc(S(=O)(=O)N3CCCCC3C)cc21 (stereo not drawn)	-24.19
CN(Cc1ccco1)C(=O)NCc1nnc2n1CCC2	1.808
CN(C)C[C@@H]1CN(C(=O)Cc2ccccc2)C[C@@H]1CO	-32.78
CC(C)C(C(=O)N1CCCN(Cc2cnn(C)c2)CC1)n1cncn1 (stereo not drawn)	-6.037
O=C(c1ccnnc1)N1CCC2(CC1)CCN(C(=O)c1cccnc1)C2	96.42
COCCC(=O)N1CCC(Nc2ncc(Cl)cn2)CC1	-4.765
Cn1cc(CN2CCCC3(CCCN3S(C)(=O)=O)C2)cn1.O=C(O)C(F)(F)F (stereo not drawn)	1.436
CC(C)c1nc(/C=C/c2ccc(O)c(Cl)c2)ncc1C(=O)O	6.301
CNC(=O)C(CCSC)NC(=O)c1ccc2ccccc2n1 (stereo not drawn)	4.672
Cc1cc(CC(C)Nc2nc(-c3cccnc3)nc3c2CNC3)[nH]n1 (stereo not drawn)	-2.115
Cc1cnn(CC2CCN(CC(O)c3ccccc3Cl)CC2)c1 (stereo not drawn)	-9.107
CSCCC(Nc1nc(C)cc(C)n1)C(=O)NCC1CCOCC1 (stereo not drawn)	96.94
Cc1ccc(OC2(C(=O)N(C)Cc3ccoc3)CCNCC2)cc1	-12.66
O=C(NCC(=O)N1CCCc2ccccc21)c1c(O)cc(F)cc1F	103.6
Cc1ccc(C(=O)N2CCCC(NC(=O)C(C)C)C2)c(O)c1 (stereo not drawn)	9.198
Cn1ccc(C(=O)N2CCCC2c2ccc3c(c2)OCCO3)cc1=O (stereo not drawn)	4.386
CCc1cc(NC(C)(C)C)nc(N2CCOCC2)n1	-8.862
CC1(C)CN(C(=O)c2ccccc2-n2cncn2)CC1(C)O (stereo not drawn)	-36.51
COCC1CN(C(=O)Nc2cc(-n3cccc3)ccc2F)CCO1 (stereo not drawn)	0.4358
CCC(=O)N1CCN(C(=O)Nc2ccccc2-c2cccs2)CC1	-6.486
CCc1noc(CS(=O)(=O)Cc2nc(Cc3ccccc3)no2)n1	6.103
Cc1ccc2c(c1)c(CNC(=O)C1CC(=O)N(C3CCCC3)C1)nn2C (stereo not drawn)	-26.6
Cc1ccccc1C1CCCN1C(=O)CN1CC2(CCNCC2)OC1=O (stereo not drawn)	-3.464

Structure (SMILES)	Percent Effect [%]
COCCCNC(=O)c1c[nH]c2ccc(OC)cc12	-17.1
Cc1nccc([C@@H]2C[C@H]3CN(S(=O)(=O)c4ccccc4)C[C@H]3O2)n1	93.7
CC(C)Nc1cc(-c2c[nH]nc2C2CCN(C(=O)C3CC3)C2)ccn1 (stereo not drawn)	259.2
CCCNC(=O)Nc1ccn(CCCOC)n1	-11.06
CN(C)c1ncc(NC(=O)c2cccc(Nc3cnn(C)c3)c2)cn1	-2.232
CCSc1ccccc1C(=O)NCC1CCN(Cc2ccsc2)CC1	107.8
O=C(c1cccs1)N1CCN(C(=O)c2ncoc2-c2ccco2)CC1	-2.664
COc1ccc(C(C)NCCc2ccc(NC(C)=O)cc2)c(OC)c1 (stereo not drawn)	110.9
CCN1CC(O)CN(C(=O)c2ccc(SC)cc2)CC1=O (stereo not drawn)	105.2
CC[C@@H](CO)Nc1nccc(-c2c[nH]c3cc(C(=O)OC)ccc23)n1	73.76
CC(C)=CCN1C[C@H]2CC[C@@H]1CN(CCC(=O)NCc1ccco1)C2	-7.993
CC1(C)CC(N(Cc2ccccc2)Cc2ncc[nH]2)CC(C)(C)N1.O=C(O)CC(O)(CC(=O)O)C(=O)O	109.1
CC(C)(C(=O)N1CCC(C(N)=O)C1)c1ccccc1F (stereo not drawn)	2.701
c1ccc(CCCn2ccnc2-c2cn(C3CCNCC3)nn2)nc1	103.3
CN1CCCC2(CCN(c3cccc(C(F)(F)F)n3)C2)C1=O (stereo not drawn)	-13.28
CCCN1CCN(C(=O)c2cccc3cccnc23)[C@H]2CS(=O)(=O)C[C@H]21	-6.939
Cc1nnc(-c2cccc(C#N)c2)n1C1CCN(C(C)C)C1=O (stereo not drawn)	107.2
CCOCC(=O)NC(C#N)c1cnn(-c2ccccc2)c1 (stereo not drawn)	0.4784
CCCS(=O)(=O)N1CCN(c2cc(-n3cnc(C)c3C)nc(C)n2)CC1	2.706
Cn1ccnc1CN1CCCN(C(=O)c2ccc3[nH]cnc3c2)CC1	100.5
CC(C)CCOc1ccc(C(C)NC(=O)Cn2cccnc2=O)cc1 (stereo not drawn)	-2.548
CCc1nnc(SCC(=O)Nc2cc(C(C)(C)C)nn2C)[nH]1	-3.815
O=C(CNC(=O)Nc1c(F)cc(F)cc1-c1ccccc1)NC1CC1	131.5
O=C1NCCCC12CCN(c1nc3c(c(C(F)(F)F)n1)CCCC3)C2 (stereo not drawn)	-1.844
COCCN(C)c1ccc(NCc2cscn2)nc1	1.249
